The results in this text go back to PubChem BioAssay (NCATS).

Inconclusive results are not listed. Some structures have more than one record in an assay (separate samples or runs), and their calls can disagree. Active and inactive are the calls of the source. Unless noted, calls follow the shape of the dose curve; as a rule, active = well fitted curve in the direction sought with a large enough effect; inconclusive = small, poorly fitted or top-dose-only effect, or another doubt; inactive = no such curve, though single readings can be large; an effect the other way counts as inactive or inconclusive.

Assay [1] addresses Atrial natriuretic peptide receptor 1 (Homo sapiens) (UniProt P16066). Briefly: Natriuretic polypeptide receptor (hNpr1) antagonism - Pilot screen (AID 1347049; calls by dose curve;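 also: agonist-evoked cGMP luminescence read 20 min after hNppA addition; series mostly up to about 58 µM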). Put shortly: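 cGMP-sensor HEK293/hNpr1 cells, 1500/well, plated overnight at 37C. 2% GloSensor reagent, 2 h RT. Compound (23 nL pin transfer) 30 min RT, baseline luminescence pre-read. 0.1 nM hNppA, 20 min RT, post-read.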

In assay [2] the target is Atrial natriuretic peptide receptor 2 (Homo sapiens) (UniProt P20594). Nature of the assay: Natriuretic polypeptide receptor (hNpr2) antagonism - Pilot subtype selectivity assay (AID 1347050; calls by dose curve; also: potency is read from the fitted curve at half-maximal effect). Put shortly: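 Luminescence from a genetically encoded cGMP luciferase biosensor in hNpr2-expressing HEK293 cells is read before and 20 min after adding 1 nM hNppC. Test compounds, in interplate 1:5 titrations, are added 30-50 min ahead of the agonist.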
Sequence of Atrial natriuretic peptide receptor 2 (Homo sapiens) (P20594 whole entry, looked up): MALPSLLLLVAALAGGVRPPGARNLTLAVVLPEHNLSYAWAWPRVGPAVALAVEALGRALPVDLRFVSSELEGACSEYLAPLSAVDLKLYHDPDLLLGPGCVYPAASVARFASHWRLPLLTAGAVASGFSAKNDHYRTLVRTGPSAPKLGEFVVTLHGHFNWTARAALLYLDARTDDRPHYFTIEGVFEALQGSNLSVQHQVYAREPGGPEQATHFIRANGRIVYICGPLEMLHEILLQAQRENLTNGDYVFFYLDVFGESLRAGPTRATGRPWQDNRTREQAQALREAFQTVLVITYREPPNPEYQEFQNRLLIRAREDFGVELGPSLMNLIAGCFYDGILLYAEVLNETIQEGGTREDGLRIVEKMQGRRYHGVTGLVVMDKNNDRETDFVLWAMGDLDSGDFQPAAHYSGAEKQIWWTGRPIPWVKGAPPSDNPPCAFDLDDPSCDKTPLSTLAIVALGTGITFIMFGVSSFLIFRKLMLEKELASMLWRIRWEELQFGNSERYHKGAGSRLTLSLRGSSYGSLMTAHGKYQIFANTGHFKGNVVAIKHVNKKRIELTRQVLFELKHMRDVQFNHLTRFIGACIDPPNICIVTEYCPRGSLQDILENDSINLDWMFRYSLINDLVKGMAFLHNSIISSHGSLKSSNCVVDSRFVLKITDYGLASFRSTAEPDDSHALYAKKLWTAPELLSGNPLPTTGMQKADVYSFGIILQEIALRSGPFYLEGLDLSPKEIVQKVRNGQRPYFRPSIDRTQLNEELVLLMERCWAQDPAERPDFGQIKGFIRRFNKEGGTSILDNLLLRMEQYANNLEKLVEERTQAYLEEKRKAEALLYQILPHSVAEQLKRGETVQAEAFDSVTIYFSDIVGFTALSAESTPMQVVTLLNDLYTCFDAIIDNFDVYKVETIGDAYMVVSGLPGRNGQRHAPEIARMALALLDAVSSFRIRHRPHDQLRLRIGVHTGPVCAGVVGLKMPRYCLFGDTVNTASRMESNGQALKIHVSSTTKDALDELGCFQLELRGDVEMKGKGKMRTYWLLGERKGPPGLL

Assay [3] is described as follows: NS1 protein of Zika virus - qHTS assay to identify small molecule inhibitors in human HEK 293 cells (AID 1347053). Also: nearly all actives have a fitted effect of over 55% in size. Also: potency is read from the fitted curve at half-maximal effect. The procedure, abridged: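 Read-out is a two-antibody TR-FRET for ZIKV NS1, normalized between uninfected cells and infected cells. Compound added 1 h before MR766 infection at MOI 0.5; human HEK 293 cells incubated 24 h, 37 C.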
For orientation: Quantitative high-throughput screening tests each substance at several concentrations.

Assay [4] deals with T1, Tyrosine-protein phosphatase non-receptor type substrate 1 (Homo sapiens) + Leukocyte surface antigen CD47 (Homo sapiens) (UniProt P78324+Q08722). Nature of the assay: CD47-SIRPalpha protein protein interaction - LANCE assay qHTS validation (AID 1347057; active = well fitted curve in the direction sought with a large enough effect in the signal ratio, with a control signal flat, not every such curve was filed as active; the % refers to the signal ratio; also: series mostly up to about 38 µM). The procedure, abridged:
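Inhibition of soluble CD47/SIRPalpha ectodomain association by titrated compounds, measured as 665/615 nm time-resolved FRET ratio after sequential 30 min room-temperature incubations.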
(Time-resolved FRET reads energy transfer from a long-lived donor to a nearby acceptor.)

Assay [5] deals with T1, Tyrosine-protein phosphatase non-receptor type substrate 1 (Homo sapiens) + Leukocyte surface antigen CD47 (Homo sapiens). Nature of the assay: CD47-SIRPalpha protein protein interaction - HTRF assay qHTS validation (AID 1347058; active = well fitted curve in the direction sought with a large enough effect in the signal ratio, not every such curve was filed as active; the % refers to the signal ratio; also: series mostly up to about 38 µM). Put shortly: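 Soluble extracellular domains (6His-CD47, Avi-tag-biotinylated SIRPalpha) in PBS pH 7.4 with 0.05% IGEPAL CA-630. Compounds were preincubated 30 min at RT with CD47 and anti-His-Eu, then SIRPalpha and SAV-XL665 were added. TR-FRET 665/615 ratio.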

Assay [6] concerns the target Parathyroid hormone/parathyroid hormone-related peptide receptor (Homo sapiens) (UniProt Q03431). Briefly: qHTS for PTHR1 Agonists: Optimization Screen against the NCGC LOPAC library (AID 1347079).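 Also: GloSensor cAMP luminescence in HEK-293 GP2 cells expressing human PTHR1 with IBMX.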 Also: potency is read from the fitted curve at half-maximal effect. The procedure, abridged: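 HEK-293 GP2 cells, PTHR1 + GloSensor cAMP; 3000 cells/well, o/n. Luciferin + IBMX 0.5mM each (stock), 1 hr 37C. Cpd titration, 1 hr 37C. Lum after 15 min RT. Ctrl M-PTH(1-15) top 10uM.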

A short description of assay [7]: qHTS of pediatric cancer cell lines to identify multiple opportunities for drug repurposing: Primary screen for TC32 cells (AID 1347089). Also: nearly all actives have a fitted effect of over 60% in size. Put shortly: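 Measured quantity: luminescence from CellTiter-Glo, reflecting metabolically active TC32 cells following 48 h of compound. Curves came straight from multi-point titrations, with 8 or 11 points in primary and 11 in confirmatory screening.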

A short description of assay [8]: qHTS of pediatric cancer cell lines to identify multiple opportunities for drug repurposing: Primary screen for DAOY cells (AID 1347090). Also: series mostly up to about 46 µM; nearly all actives have a fitted effect of over 55% in size. The procedure, abridged:
(§1)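 Viability measured as metabolically active cells via CellTiter-Glo luminescence following 48 hours of compound exposure, 11-point dilutions in confirmatory testing. 500-1,000 cells/well plated 5 hours before dosing; controls were DMSO and 2.3 µM bortezomib.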

Assay [9] is described as follows: qHTS of pediatric cancer cell lines to identify multiple opportunities for drug repurposing: Primary screen for SJ-GBM2 cells (AID 1347091). Put shortly:
as §1

Assay [10] can be described thus: qHTS of pediatric cancer cell lines to identify multiple opportunities for drug repurposing: Primary screen for SK-N-MC cells (AID 1347093). Also: potency is read from the fitted curve at half-maximal effect. Put shortly: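 Metabolically active cells were quantified by ATP-dependent luminescence (CellTiter-Glo, 15 min at room temperature) following 48 h treatment. Cells had been plated at 500-1,000 per well and settled for 5 h beforehand.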

Assay [11] is described as follows: qHTS of pediatric cancer cell lines to identify multiple opportunities for drug repurposing: Primary screen for NB-EBc1 cells (AID 1347095). Put shortly: (§2)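 Following a 5-hour attachment period, cells at 500-1,000/well received compounds and were cultured for 48 hours. CellTiter-Glo was added and luminescence read to estimate viable, metabolically active cells.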

Assay [12] can be described thus: qHTS of pediatric cancer cell lines to identify multiple opportunities for drug repurposing: Primary screen for U-2 OS cells (AID 1347096). Also: nearly all actives have a fitted effect of over 50% in size. Put shortly:
(§3)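 Viability after 48 h compound treatment at 37C, 500-1,000 cells/well, read as ATP luminescence with CellTiter-Glo. Primary screens used 11-point (MIPE, 0.78 nM-46 µM) or 8-point (NPC, 0.59 nM-46 µM) final concentrations; follow-up screens used 11-point dilutions.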

Assay [13] in a line: qHTS of pediatric cancer cell lines to identify multiple opportunities for drug repurposing: Primary screen for Saos-2 cells (AID 1347097). Also: nearly all actives have a fitted effect of over 40% in size. Also: potency is read from the fitted curve at half-maximal effect. The procedure, abridged:
as §2

Assay [14] in a line: qHTS of pediatric cancer cell lines to identify multiple opportunities for drug repurposing: Primary screen for SK-N-SH cells (AID 1347098). Also: nearly all actives have a fitted effect of over 65% in size. Also: potency is read from the fitted curve at half-maximal effect. The procedure, abridged: (§4)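 Cells (500-1,000/well) rested 5 h, then received compounds for 48 h; metabolically active cells were measured by CellTiter-Glo luminescence. Final concentrations spanned up to 46 µM (MIPE, 11-point) or 0.59 nM-46 µM (NPC, 8-point) in primary screens, 11-point in follow-ups.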

Assay [15] in a line: qHTS of pediatric cancer cell lines to identify multiple opportunities for drug repurposing: Primary screen for NB1643 cells (AID 1347099). Also: nearly all actives have a fitted effect of over 50% in size. The procedure, abridged:
as §2

Assay [16] can be described thus: qHTS of pediatric cancer cell lines to identify multiple opportunities for drug repurposing: Primary screen for LAN-5 cells (AID 1347100). Also: potency is read from the fitted curve at half-maximal effect. Put shortly: as §3
The nature of assay [17]: qHTS of pediatric cancer cell lines to identify multiple opportunities for drug repurposing: Primary screen for BT-12 cells (AID 1347101). Also: nearly all actives have a fitted effect of over 25% in size. Also: potency is read from the fitted curve at half-maximal effect. Put shortly: as §4
A short description of assay [18]: qHTS of pediatric cancer cell lines to identify multiple opportunities for drug repurposing: Primary screen for A673 cells (AID 1347092). Also: nearly all actives have a fitted effect of over 45% in size. Also: potency is read from the fitted curve at half-maximal effect. Put shortly: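 Cells are plated, rested 5 h, dosed by pintool, incubated 48 h, then lysed with CellTiter-Glo and read by luminescence. DMSO is the neutral control; bortezomib at 2.3 uM final is the positive control.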
Assay [19] is described as follows: qHTS of pediatric cancer cell lines to identify multiple opportunities for drug repurposing: Primary screen for BT-37 cells (AID 1347094). Also: potency is read from the fitted curve at half-maximal effect. Put shortly:
as §2

For assay [20], the target named is T1, Tyrosine-protein phosphatase non-receptor type substrate 1 (Homo sapiens) + Leukocyte surface antigen CD47 (Homo sapiens). Nature of the assay: CD47-SIRPalpha protein protein interaction - Alpha assay qHTS validation (AID 1347059).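 Also: bead proximity luminescence from CD47 binding SIRPalpha after compound preincubation with SIRPalpha.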 Put shortly:
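SIRPalpha-biotin 25 nM + cpd, 30 min RT, dark; add CD47-His 12.5 nM, 30 min; add Ni-NTA/SAV beads 10 ug/mL, 30 min; AlphaScreen. Buffer PBS pH 7.4 + 0.05% IGEPAL CA-630. Non-biotinylated SIRPalpha as control inhibitor.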

T1 sequence (P78324 whole entry, looked up, the tested form may be a part): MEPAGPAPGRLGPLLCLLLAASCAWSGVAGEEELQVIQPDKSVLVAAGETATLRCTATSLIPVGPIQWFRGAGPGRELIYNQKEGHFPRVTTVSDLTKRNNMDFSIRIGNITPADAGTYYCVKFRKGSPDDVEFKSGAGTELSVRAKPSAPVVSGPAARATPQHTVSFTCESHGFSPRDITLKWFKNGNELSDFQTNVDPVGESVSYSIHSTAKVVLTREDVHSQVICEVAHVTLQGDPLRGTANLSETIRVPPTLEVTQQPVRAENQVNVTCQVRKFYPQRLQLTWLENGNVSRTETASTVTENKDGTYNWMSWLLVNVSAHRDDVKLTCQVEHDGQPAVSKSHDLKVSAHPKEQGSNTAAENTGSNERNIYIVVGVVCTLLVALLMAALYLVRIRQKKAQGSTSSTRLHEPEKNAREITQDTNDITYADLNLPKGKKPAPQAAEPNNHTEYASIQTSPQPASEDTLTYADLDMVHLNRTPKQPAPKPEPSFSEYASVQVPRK
T1 sequence (Q08722 whole entry, looked up, the tested form may be a part): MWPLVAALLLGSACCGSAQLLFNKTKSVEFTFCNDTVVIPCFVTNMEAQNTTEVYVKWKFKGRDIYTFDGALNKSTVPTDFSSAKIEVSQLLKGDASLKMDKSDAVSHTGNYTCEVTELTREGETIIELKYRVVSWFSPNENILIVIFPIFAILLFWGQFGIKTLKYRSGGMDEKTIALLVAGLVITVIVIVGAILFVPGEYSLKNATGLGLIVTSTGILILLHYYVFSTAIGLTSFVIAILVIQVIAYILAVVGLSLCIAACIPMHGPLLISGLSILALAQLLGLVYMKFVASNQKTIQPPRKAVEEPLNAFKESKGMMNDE
Sequence of Atrial natriuretic peptide receptor 1 (Homo sapiens) (P16066 whole entry, looked up): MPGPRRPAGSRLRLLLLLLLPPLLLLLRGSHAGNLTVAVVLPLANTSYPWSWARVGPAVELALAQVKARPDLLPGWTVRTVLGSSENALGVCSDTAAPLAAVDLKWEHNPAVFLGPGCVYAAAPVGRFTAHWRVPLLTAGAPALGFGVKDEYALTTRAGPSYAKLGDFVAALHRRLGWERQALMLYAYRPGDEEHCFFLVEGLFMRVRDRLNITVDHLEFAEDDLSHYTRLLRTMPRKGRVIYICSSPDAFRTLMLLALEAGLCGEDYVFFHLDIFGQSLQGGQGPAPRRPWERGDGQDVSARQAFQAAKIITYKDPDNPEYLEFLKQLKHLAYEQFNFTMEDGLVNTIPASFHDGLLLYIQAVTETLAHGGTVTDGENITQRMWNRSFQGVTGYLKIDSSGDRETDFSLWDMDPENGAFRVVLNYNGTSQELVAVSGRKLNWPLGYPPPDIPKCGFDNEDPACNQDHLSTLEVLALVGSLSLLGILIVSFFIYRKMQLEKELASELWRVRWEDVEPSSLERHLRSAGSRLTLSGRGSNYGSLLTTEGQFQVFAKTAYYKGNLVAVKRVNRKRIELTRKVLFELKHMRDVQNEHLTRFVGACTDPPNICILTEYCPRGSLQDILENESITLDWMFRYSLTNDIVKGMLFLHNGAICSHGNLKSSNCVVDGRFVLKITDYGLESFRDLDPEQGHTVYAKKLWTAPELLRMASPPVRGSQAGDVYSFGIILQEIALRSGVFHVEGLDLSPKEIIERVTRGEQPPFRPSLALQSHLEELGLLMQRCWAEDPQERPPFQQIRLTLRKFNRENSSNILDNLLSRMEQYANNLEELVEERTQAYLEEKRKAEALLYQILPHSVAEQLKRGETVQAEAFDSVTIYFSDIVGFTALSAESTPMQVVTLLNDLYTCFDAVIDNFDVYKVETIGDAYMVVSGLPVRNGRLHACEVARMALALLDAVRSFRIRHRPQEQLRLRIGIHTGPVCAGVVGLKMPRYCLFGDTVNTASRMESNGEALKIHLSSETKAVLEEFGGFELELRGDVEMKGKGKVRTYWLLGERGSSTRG
Sequence of Parathyroid hormone/parathyroid hormone-related peptide receptor (Homo sapiens) (Q03431 whole entry, looked up): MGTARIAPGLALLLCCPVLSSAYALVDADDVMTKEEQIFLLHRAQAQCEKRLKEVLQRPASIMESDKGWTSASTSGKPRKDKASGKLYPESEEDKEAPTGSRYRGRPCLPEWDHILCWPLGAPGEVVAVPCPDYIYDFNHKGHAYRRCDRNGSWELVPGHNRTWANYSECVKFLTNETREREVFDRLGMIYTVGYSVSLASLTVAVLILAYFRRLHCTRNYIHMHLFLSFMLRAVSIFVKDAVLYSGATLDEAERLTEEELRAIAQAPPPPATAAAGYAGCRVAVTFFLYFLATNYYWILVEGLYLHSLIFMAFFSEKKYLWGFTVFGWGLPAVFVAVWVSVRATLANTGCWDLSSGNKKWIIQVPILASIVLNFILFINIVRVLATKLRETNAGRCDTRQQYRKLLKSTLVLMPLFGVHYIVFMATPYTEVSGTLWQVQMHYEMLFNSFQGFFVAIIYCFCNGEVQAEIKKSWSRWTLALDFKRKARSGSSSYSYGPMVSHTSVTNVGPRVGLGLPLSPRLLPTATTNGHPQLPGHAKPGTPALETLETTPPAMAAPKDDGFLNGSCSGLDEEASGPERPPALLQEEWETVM

Consider `C[C@H]1c2cccc(O)c2C(O)=C2C(=O)[C@]3(O)C(O)=C(C(N)=O)C(=O)[C@@H](N(C)C)[C@@H]3[C@@H](O)[C@@H]21`, for which the Potency entry in assay [1], in assay [2], in [3], in [6], in assay [7] and in [8] was “inactive” in each case. Besides, the Potency result in [9], in assay [10], in [11], in [12], in [13] and in [14] was “inactive” in each case. The Potency entry in [15] and in [16] was “inactive” each time. Besides, the result in assay [4] and in [5] was inactive. In [17], the Potency is 24.3 µM (active).

As for `CN1CCN(CCCN2c3ccccc3Sc3ccc(Cl)cc32)CC1`, the Potency result in assay [1], in assay [6], in assay [11] and in assay [12] was “inactive” in each case. Further, the Potency in assay [2] was 18.5 µM (active); in [3], 23.5 µM (active) and inactive; in [18] it was 9.35 µM (active); in [10], 0.0418 µM (active); in assay [19] it was 9.68 µM (active); in [13], 0.235 µM (active). In addition, the Potency is 24.4 µM (active) in assay [14], 9.35 µM (active) in assay [16] and 6.11 µM (active) in [17]. Moreover, the result in assay [4] and in assay [5] was inactive.

On to `CN1C(C(=O)Nc2ccccn2)=C(O)c2ccccc2S1(=O)=O`, for which the Potency result in [1], in assay [2], in assay [3], in assay [20], in assay [6] and in assay [9] was “inactive” in each case. Also, the Potency entry in assay [18], in [12], in [13], in assay [14] and in [17] was “inactive” throughout. In assay [4], the outcome was inactive.

As for `CC(C)NCC(O)c1ccc(O)c(O)c1` (configuration not stated), the Potency entry in assay [1], in [2], in [3], in assay [20], in assay [12] and in assay [14] was “inactive” throughout. For the same compound, in assay [17], the Potency result is “inactive”. The result in assay [4] and in assay [5] was inactive. Besides, the Potency was 0.0119 µM (active) in [6], 1.18 µM (active) in assay [18] and 0.935 µM (active) in assay [10].

For the compound `COc1ccc2[nH]cc(CCNC(C)=O)c2c1`, the Potency entry in assay [1], in [2], in [3], in assay [20], in assay [6] and in assay [8] was “inactive” in each case. For the same compound, the Potency result in [9], in assay [18], in assay [19], in [11], in assay [12] and in assay [13] was “inactive” each time. Further, the Potency result in assay [14], in assay [15], in assay [16] and in assay [17] was “inactive” each time. In addition, the outcome in assay [4] and in [5] was inactive.

Take `CCC1(c2ccccc2)C(=O)NCNC1=O`: the Potency entry in [1], in assay [2], in [3], in assay [20], in assay [6] and in [9] was “inactive” in each case. The Potency result in [19], in assay [11], in assay [12], in assay [13], in assay [16] and in [17] was “inactive” throughout. Also, the outcome in assay [4] and in assay [5] was inactive.

For the compound `COc1ccccc1N1CCN(CC(O)COc2cccc3ccccc23)CC1` (configuration not stated), the Potency result in assay [1], in assay [2], in assay [3], in assay [20], in [6] and in assay [8] was “inactive” throughout. In addition, the Potency entry in assay [9], in assay [18], in assay [10], in [19], in [11] and in [12] was “inactive” throughout. Also, the Potency entry in assay [15], in [16] and in [17] was “inactive” throughout. Further, the result in [4] and in [5] was inactive.

For `Cn1c(=O)c2[nH]cnc2n(C)c1=O`, the Potency result in assay [1], in assay [2], in [3], in [20], in assay [6] and in assay [8] was “inactive” in each case. Moreover, the Potency entry in assay [9], in assay [18], in [19], in assay [11], in assay [12] and in assay [13] was “inactive” each time. For the same compound, the Potency result in assay [14], in assay [15], in assay [16] and in assay [17] was “inactive” each time. The outcome in assay [4] was inactive.
